Common to all, as to conditions: mRNA level, 48 h; actives raise or lower the signal
Read-out in test [1]: BCL2L11 (gene 10018)
Nature of the test: LTEA_HepaRG_BCL2L11: Life Technologies and Expression Analysis (LTEA) Assay for Bcl-2 (BCL2L11) gene using HepaRG (AID 2283473). In outline: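 HepaRG, 48 h exposure, 8-pt half-log series from 100 uM in 0.5% DMSO, duplicates; qRT-PCR (Fluidigm TaqMan) for BCL2L11, housekeeping-normalized; bidirectional curve fit relative to DMSO baseline.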

Read-out in test [2]: Apolipoprotein A-V (APOA5) gene, APOA5 (gene 116519)
In words: LTEA_HepaRG_APOA5: Life Technologies and Expression Analysis (LTEA) Assay for Apolipoprotein A-V (APOA5) gene using HepaRG (AID 2283474). In outline: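 HepaRG, 48 h chemical exposure in serum-free induction medium, 8-pt half-log series (top 100 uM), 0.5% DMSO vehicle, duplicates. Readout: APOA5 mRNA by qRT-PCR, housekeeping-normalized; bidirectional fit vs DMSO baseline.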

Read-out in test [3]: Apoptosis regulator Bcl-2 (Homo sapiens) (UniProt P10415)
In words: LTEA_HepaRG_BCL2: Life Technologies and Expression Analysis (LTEA) Assay for Bcl-2 gene using HepaRG (AID 2283475). In outline: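 qRT-PCR of BCL2 transcript, normalized to three housekeeping genes (ACTB, GAPDH, POLR2A), after 48 h chemical exposure of HepaRG cells; concentrations top 100 uM with half-log dilutions, 0.5% DMSO vehicle, duplicates; changes up or down fitted relative to vehicle.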

Read-out in test [4]: Bcl-2 (BID) gene, BID (gene 637)
In words: LTEA_HepaRG_BID: Life Technologies and Expression Analysis (LTEA) Assay for Bcl-2 (BID) gene using HepaRG (AID 2283476). In outline: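 Duplicate 48 h treatments of HepaRG cells in serum-free induction medium spanned 100 uM downward in half-log steps, 0.5% DMSO. Transcript change quantified by qRT-PCR against three housekeeping genes, fitted up or down versus DMSO.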

Read-out in test [5]: Caspase-3 (Homo sapiens) (UniProt P42574)
In words: LTEA_HepaRG_CASP3: Life Technologies and Expression Analysis (LTEA) Assay for cysteine-aspartic acid protease (CASP3) using HepaRG (AID 2283477). In a few lines:
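HepaRG, 48 h exposure, 8 conc. (top 100 uM, half-log steps, duplicate), 0.5% DMSO vehicle; qRT-PCR of CASP3 transcript, housekeeping-normalised (ACTB/GAPDH/POLR2A); bidirectional curve fit vs DMSO baseline.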

Read-out in test [6]: Cytochrome P450 (CYP24A1), CYP24A1 (gene 1591)
In words: LTEA_HepaRG_CYP24A1: Life Technologies and Expression Analysis (LTEA) Assay for Cytochrome P450 (CYP24A1) using HepaRG (AID 2283478). In outline: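 qRT-PCR read-out: CYP24A1 transcript levels normalized to three housekeeping genes, bidirectional curve fits against 0.5% DMSO baseline. Human HepaRG cells treated 48 h with chemicals at eight concentrations from 100 uM in half-log steps.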

Read-out in test [7]: Cytochrome P450 (CYP1A2), CYP1A2 (gene 1544)
In words: LTEA_HepaRG_CYP1A2: Life Technologies and Expression Analysis (LTEA) Assay for Cytochrome P450 (CYP1A2) using HepaRG (AID 2283479). In a few lines:
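HepaRG, 48 h exposure, top 100 uM, half-log 8-pt, 0.5% DMSO vehicle, duplicates. Readout: TaqMan qRT-PCR of CYP1A2 mRNA, housekeeping-normalized (ACTB/GAPDH/POLR2A). Gain/loss fit relative to DMSO baseline.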

Read-out in test [8]: cysteine-aspartic acid protease (CASP8), CASP8 (gene 841)
Nature of the test: LTEA_HepaRG_CASP8: Life Technologies and Expression Analysis (LTEA) Assay for cysteine-aspartic acid protease (CASP8) using HepaRG (AID 2283480). In a few lines: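 Concentration-response in duplicate up to 100 uM (half-log steps, 0.5% DMSO) on differentiated HepaRG cultures for 48 h. Expression change of CASP8 mRNA is determined by TaqMan qRT-PCR with housekeeping-gene normalization.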

Read-out in test [9]: Cytochrome P450 (CYP2B6), CYP2B6 (gene 1555)
Nature of the test: LTEA_HepaRG_CYP2B6: Life Technologies and Expression Analysis (LTEA) Assay for Cytochrome P450 (CYP2B6) using HepaRG (AID 2283481). In outline:
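Read-out is CYP2B6 mRNA by TaqMan qRT-PCR, normalized to three housekeeping genes and fitted bidirectionally against 0.5% DMSO baseline. Human HepaRG cells received test chemicals for 48 h, top concentration 100 uM, half-log dilutions.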

Read-out in test [10]: Cytochrome P450 2C19 (Homo sapiens) (UniProt P33261)
Nature of the test: LTEA_HepaRG_CYP2C19: Life Technologies and Expression Analysis (LTEA) Assay for CYP2C19 using HepaRG (AID 2283482). In outline:
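HepaRG, 48 h chemical exposure, 8-pt half-log series from 100 uM in 0.5% DMSO, duplicates. Readout: CYP2C19 mRNA by TaqMan qRT-PCR, housekeeping-normalized. Bidirectional fit vs DMSO baseline; phenobarbital 1mM as induction control.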

Read-out in test [11]: CYP2C9 (gene 1559)
Nature of the test: LTEA_HepaRG_CYP2C9: Life Technologies and Expression Analysis (LTEA) Assay for CYP2C9 using HepaRG (AID 2283484). In outline:
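Eight-point concentration-response (highest 100 uM, half-log dilutions) in HepaRG cells for 48 h; CYP2C9 expression by qRT-PCR normalized to ACTB, GAPDH, POLR2A. Bidirectional fit, DMSO baseline.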

Read-out in test [12]: CYP2E1 (gene 1571)
In words: LTEA_HepaRG_CYP2E1: Life Technologies and Expression Analysis (LTEA) Assay for CYP2E1 using HepaRG (AID 2283485). In a few lines: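 CYP2E1 transcript measured by Fluidigm qRT-PCR against three housekeeping genes in human HepaRG cells treated 48 h (top 100 uM, half-log steps, 0.5% DMSO vehicle). Gain or loss fitted relative to DMSO baseline.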

Read-out in test [13]: CYP4A11 (gene 1579)
Nature of the test: LTEA_HepaRG_CYP4A11: Life Technologies and Expression Analysis (LTEA) Assay for CYP4A11 using HepaRG (AID 2283486). In a few lines:
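CYP4A11 transcript levels were quantified by TaqMan qRT-PCR after HepaRG human liver cells were treated for 48 hours with test chemicals (top 100 uM, half-log dilutions, 0.5% DMSO). Gain or loss of signal was fitted relative to DMSO.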

Read-out in test [14]: Cytochrome P450 3A4 (Homo sapiens) (UniProt P08684)
In words: LTEA_HepaRG_CYP3A4: Life Technologies and Expression Analysis (LTEA) Assay for CYP3A4 using HepaRG (AID 2283487). In a few lines:
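Differentiated HepaRG cells in serum-free induction medium exposed in duplicate for 48 h to 8 half-log concentrations up to 100 uM in 0.5% DMSO. CYP3A4 mRNA measured by qRT-PCR normalized to ACTB, GAPDH and POLR2A; bidirectional fit versus DMSO.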

Read-out in test [15]: DNA damage-inducible transcript 3 (DDIT3), DDIT3 (gene 1649)
In words: LTEA_HepaRG_DDIT3: Life Technologies and Expression Analysis (LTEA) Assay for DNA damage-inducible transcript 3 (DDIT3) using HepaRG (AID 2283488). In a few lines: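 DDIT3 transcript was quantified by qRT-PCR with ACTB/GAPDH/POLR2A normalization after 48 h chemical treatment of differentiated HepaRG cells in 0.5% DMSO. Dosing was eight-point, half-log, top 100 uM, duplicate wells. Curves fitted bidirectionally versus DMSO.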

Read-out in test [16]: Pro-epidermal growth factor (Homo sapiens) (UniProt P01133)
In words: LTEA_HepaRG_EGF: Life Technologies and Expression Analysis (LTEA) Assay for Epidermal growth factor (EGF) using HepaRG (AID 2283489). In outline: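 qRT-PCR readout of EGF transcript after 48 h chemical exposure of HepaRG cells; eight concentrations from 100 uM down in half-log steps, duplicate wells, 0.5% DMSO vehicle. Bidirectional curve fitting against DMSO baseline.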

Read-out in test [17]: Early growth response protein 1 (EGR1) transcription factor, EGR1 (gene 1958)
In words: LTEA_HepaRG_EGR1: Life Technologies and Expression Analysis (LTEA) Assay for Early growth response protein 1 (EGR1) transcription factor using HepaRG (AID 2283490). In outline:
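EGR1 expression change in human HepaRG after 48 h chemical exposure, assessed by housekeeping-normalized qRT-PCR; concentration-response up to 100 uM, fitted in both directions against DMSO controls.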

Read-out in test [18]: Ezrin (EZR), EZR (gene 7430)
Nature of the test: LTEA_HepaRG_EZR: Life Technologies and Expression Analysis (LTEA) Assay for Ezrin (EZR) using HepaRG (AID 2283491). In a few lines:
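Differentiated human HepaRG cells, 48 h after plating, were exposed in serum-free induction medium for 48 hours to eight half-log concentrations up to 100 uM in 0.5% DMSO. EZR mRNA was measured by TaqMan qRT-PCR, normalized to ACTB, GAPDH and POLR2A, and fitted bidirectionally against DMSO.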

Read-out in test [19]: Cytochrome P450 3A7 (Homo sapiens) (UniProt P24462)
In words: LTEA_HepaRG_CYP3A7: Life Technologies and Expression Analysis (LTEA) Assay for CYP3A7 using HepaRG (AID 2283492). In a few lines: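 CYP3A7 transcript levels were read by TaqMan qRT-PCR on Fluidigm arrays after 48 h chemical exposure of human HepaRG cells, with housekeeping-gene normalisation. Eight half-log concentrations up to 100 uM in 0.5% DMSO were tested in duplicate.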

Read-out in test [20]: CYP2C8 (gene 1558)
In words: LTEA_HepaRG_CYP2C8: Life Technologies and Expression Analysis (LTEA) Assay for CYP2C8 using HepaRG (AID 2283483). In a few lines: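 This is a transcriptional endpoint in HepaRG cultures: 48 h exposure, highest concentration 100 uM. CYP2C8 mRNA is quantified by TaqMan qRT-PCR.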

The source made the active and inactive calls. Rule for the calls: active = hit-call score of the fitted dose curve at least 0.9, where 1 is the maximum; inactive = score below 0.9.

Caspase-3 (Homo sapiens), sequence (P42574 whole entry, looked up): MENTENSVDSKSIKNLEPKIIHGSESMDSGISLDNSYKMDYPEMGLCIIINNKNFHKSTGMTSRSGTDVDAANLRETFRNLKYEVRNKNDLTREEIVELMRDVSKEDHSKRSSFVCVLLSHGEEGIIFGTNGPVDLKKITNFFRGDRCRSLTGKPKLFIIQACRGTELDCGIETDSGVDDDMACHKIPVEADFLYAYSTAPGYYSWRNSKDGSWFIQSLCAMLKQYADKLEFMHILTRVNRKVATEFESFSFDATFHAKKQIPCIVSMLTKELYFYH
Apoptosis regulator Bcl-2 (Homo sapiens), sequence (P10415 whole entry, looked up): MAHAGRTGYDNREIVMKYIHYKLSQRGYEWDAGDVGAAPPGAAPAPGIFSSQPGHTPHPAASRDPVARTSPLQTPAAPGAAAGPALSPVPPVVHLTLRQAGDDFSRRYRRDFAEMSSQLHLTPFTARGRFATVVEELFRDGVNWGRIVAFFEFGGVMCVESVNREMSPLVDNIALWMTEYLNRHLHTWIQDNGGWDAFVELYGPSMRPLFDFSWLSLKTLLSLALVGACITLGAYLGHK
Cytochrome P450 2C19 (Homo sapiens), sequence (P33261 whole entry, looked up): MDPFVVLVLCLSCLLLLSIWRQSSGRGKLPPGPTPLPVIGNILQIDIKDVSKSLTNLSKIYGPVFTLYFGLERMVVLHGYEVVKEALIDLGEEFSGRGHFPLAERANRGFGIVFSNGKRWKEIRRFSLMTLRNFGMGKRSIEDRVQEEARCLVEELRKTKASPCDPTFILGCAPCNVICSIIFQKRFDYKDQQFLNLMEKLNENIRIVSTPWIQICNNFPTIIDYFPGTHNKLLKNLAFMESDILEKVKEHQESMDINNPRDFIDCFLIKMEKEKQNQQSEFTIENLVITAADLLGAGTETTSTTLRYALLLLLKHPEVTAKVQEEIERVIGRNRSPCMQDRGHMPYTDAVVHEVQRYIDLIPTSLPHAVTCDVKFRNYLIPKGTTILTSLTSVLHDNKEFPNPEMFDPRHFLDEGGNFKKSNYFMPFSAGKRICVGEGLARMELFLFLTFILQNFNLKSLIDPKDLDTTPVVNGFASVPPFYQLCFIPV
Cytochrome P450 3A7 (Homo sapiens), sequence (P24462 whole entry, looked up): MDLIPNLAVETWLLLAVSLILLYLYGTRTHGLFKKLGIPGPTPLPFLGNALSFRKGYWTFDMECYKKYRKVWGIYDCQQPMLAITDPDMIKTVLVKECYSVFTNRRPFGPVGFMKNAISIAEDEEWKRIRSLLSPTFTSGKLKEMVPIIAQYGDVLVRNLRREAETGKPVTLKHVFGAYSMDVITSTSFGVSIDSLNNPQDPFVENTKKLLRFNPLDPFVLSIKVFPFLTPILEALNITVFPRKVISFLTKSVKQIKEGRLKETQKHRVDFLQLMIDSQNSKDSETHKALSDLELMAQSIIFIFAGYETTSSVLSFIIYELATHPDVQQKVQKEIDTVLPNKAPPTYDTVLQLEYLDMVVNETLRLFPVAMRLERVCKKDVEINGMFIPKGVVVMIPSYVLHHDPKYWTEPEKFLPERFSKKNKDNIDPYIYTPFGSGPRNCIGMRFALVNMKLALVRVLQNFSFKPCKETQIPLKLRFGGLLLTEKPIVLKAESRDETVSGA
Cytochrome P450 3A4 (Homo sapiens), sequence (P08684 whole entry, looked up): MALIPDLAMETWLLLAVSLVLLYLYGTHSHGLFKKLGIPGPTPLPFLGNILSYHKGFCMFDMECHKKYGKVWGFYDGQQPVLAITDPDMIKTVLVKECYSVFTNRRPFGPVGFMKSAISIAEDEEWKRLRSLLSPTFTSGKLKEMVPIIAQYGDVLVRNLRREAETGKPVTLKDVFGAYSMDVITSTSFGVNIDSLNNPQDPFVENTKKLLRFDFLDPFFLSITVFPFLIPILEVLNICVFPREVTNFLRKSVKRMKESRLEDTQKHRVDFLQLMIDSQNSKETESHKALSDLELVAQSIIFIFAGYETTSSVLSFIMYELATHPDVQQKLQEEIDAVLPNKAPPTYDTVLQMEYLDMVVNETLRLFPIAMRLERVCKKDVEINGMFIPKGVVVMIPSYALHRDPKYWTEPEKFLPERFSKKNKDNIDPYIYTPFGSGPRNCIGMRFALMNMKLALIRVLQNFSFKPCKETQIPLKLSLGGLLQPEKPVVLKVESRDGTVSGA

A word on the AC50: it is the midpoint of the concentration-response curve, whichever way the signal moves. In the case of `CC(C)COC(=O)c1ccccc1C(=O)OCC(C)C`, the outcome in test [1], in [2], in test [3], in test [4], in [5] and in [6] was inactive. For the same compound, the outcome in test [8], in [9], in [10], in test [11], in test [12] and in [13] was inactive. In addition, the outcome in test [14], in [15], in test [16], in test [17], in test [18] and in test [19] was inactive. Further, the AC50 in test [7] was 32.5 µM (active).
As to `Nc1ccc(N=Nc2ccccc2)cc1`, the half-maximal activity concentration (AC50) in test [1] was 17.6 µM (active); in test [2], 17.7 µM (active); in test [4], 50 µM (active); in test [7], 88.2 µM (active); in test [8], 17.3 µM (active); in test [9] it was 13.1 µM (active). Besides, the AC50 in test [10] was 14.4 µM (active); in test [11] it was 14.7 µM (active); in test [12], 23.7 µM (active); in test [13] it was 13.3 µM (active); in test [15] it was 32.4 µM (active); in test [17], 29.4 µM (active). For the same compound, the compound was called inactive in [3], in test [5], in test [6], in test [16] and in test [18].
`c1ccc(C2CO2)cc1` (centres undefined): the compound was classed as inactive in [1], in test [2], in test [3], in test [4], in test [5] and in [6]. Also, the outcome in [7], in [8], in test [9], in test [10], in [11] and in test [12] was inactive. In addition, the result in [13], in test [14], in test [15], in test [16], in test [17] and in test [18] was inactive. Moreover, the compound was called inactive in test [19].
With `CCC12COCN1COC2`, the call in test [1], in [2], in test [3], in [4], in [5] and in test [6] was inactive. Also, the compound was classed as inactive in [7], in test [8], in [9], in test [10], in test [20] and in test [11]. The call in test [12], in [13], in test [15], in [16], in [17] and in test [18] was inactive. Also, in [19], the call was inactive.

Values taken from PubChem BioAssay (EPA / NIEHS).
